The values that follow come from PubChem BioAssay (NCI).

The panel holds about 83,000 compounds, 20% with a hit somewhere; the sample as a whole holds those more often.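 Plates (96-well) were seeded with cells, treated with compound at one concentration, and incubated for 48 hours before percent growth was determined.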 Unmarked numbers belong to inactive results. Calls of active or inactive are those of the source. How the source made its calls: active means growth percent below 10; inactive means the rest.

Some test systems named below: T-47D breast; BT-549 breast; MDA-MB-435 melanoma; SW-620 colon; MCF7 breast; HCT-116 colon; HCC-2998 colon; KM12 colon.
Common to all, as to experiment: NCI-60 one-dose screen, 48 h (100 = growth as untreated, 0 = no growth, -100 = all killed)
Holding throughout (conditions): 10 µM unless noted

Take `CC(=O)OC[C@]12CC[C@H]3[C@@H](C[C@H]4O[C@]45CC=CC(=O)[C@]35C)[C@]1(O)CC[C@@]2(O)[C@@](C)(O)C1CC(C)=C(C)C(=O)O1` (stereo not given in full): the growth in the assay on T-47D breast was -23.2% (active); with BT-549 breast, -12.2% (active); with MDA-MB-435 melanoma, -77.4% (active); in the assay with SW-620 colon, -32.1% (active); in the assay with MCF7 breast, -27% (active); with HCT-116 colon, -29.3% (active). For the same molecule, the growth is -82.8% (active) in the assay with HCC-2998 colon and -70.8% (active) with KM12 colon.

`Cc1ccc(S(=O)(=O)C2=C3C(=C(c4ccccc4)c4ccccc43)CN(S(=O)(=O)c3ccc(C)cc3)C2)cc1`: the growth was 12% in the assay with T-47D breast; -1.45% (active) with BT-549 breast; 74.2% in the assay with MDA-MB-435 melanoma; -17.7% (active) in the assay with SW-620 colon; 37.6% with MCF7 breast; 8.4% (active) with HCT-116 colon. For the same molecule, the growth was 88.9% in the assay with HCC-2998 colon and 64.1% with KM12 colon.

For the molecule `Clc1cccc(-c2cc(-c3ccc4c(c3)OCCO4)[nH]n2)c1`, the growth with T-47D breast was 22% [25 µM]; in the assay with BT-549 breast, 53.7% [25 µM]; in the assay on MDA-MB-435 melanoma, -37.5% [25 µM] (active); in the assay on SW-620 colon, 27.5% [25 µM]; with MCF7 breast it was 15.6% [25 µM]; with HCT-116 colon, 26.3% [25 µM]. In addition, the growth is 58.1% [25 µM] in the assay with HCC-2998 colon and 25.7% [25 µM] in the assay with KM12 colon.

As to `Cc1ccc(S(=O)(=O)n2cc(C(=O)C(=O)N3CCOCC3)c3ccccc32)cc1`, the growth in the assay with T-47D breast was 74.8%; with BT-549 breast it was 87.5%; in the assay on MDA-MB-435 melanoma, 104%; with SW-620 colon, 101%; with MCF7 breast it was 99.4%; with HCT-116 colon it was 87.1%. Besides, the growth is 99.6% in the assay on HCC-2998 colon and 98.7% in the assay with KM12 colon.

Take `COc1ccc(S(=O)(=O)Nc2cc(/C=C\c3cc(OC)c(OC)c(OC)c3)cc(OC)c2OC)cc1`: the growth in the assay with T-47D breast was 86.6%; with BT-549 breast it was 26.6%; in the assay with MDA-MB-435 melanoma, -26.3% (active); in the assay on SW-620 colon, 26.4%; with HCT-116 colon it was 5.64% (active); with HCC-2998 colon, 17.7%. In the assay on KM12 colon, the growth is 10%.

For the molecule `Cc1ccc(S(=O)(=O)NCCNc2nccc(-c3c(-c4ccc(O)cc4)nc4sccn34)n2)cc1`, the growth with T-47D breast was 85%; in the assay on BT-549 breast it was 106%; in the assay with MDA-MB-435 melanoma it was 86.4%; in the assay on SW-620 colon, 126%; in the assay on MCF7 breast, 93.7%; with HCT-116 colon, 100%. The growth in the assay on KM12 colon is 100%.

As for `COc1ccc(Cn2cc3c(c2-c2cc(OC)c(OC)c(OC)c2)CCc2cnoc2-3)cc1`, the growth was 41.2% with T-47D breast; 41.6% with BT-549 breast; -37.3% (active) in the assay on MDA-MB-435 melanoma; 29.8% in the assay with SW-620 colon; 13% in the assay with HCT-116 colon; 1.48% (active) in the assay on HCC-2998 colon. Also, the growth in the assay on KM12 colon is 11.1%.

Turning to `COc1ccc(C2C=C(c3ccc(N)cc3)N=C3SC=CN32)cc1OC` (stereo not given), the growth in the assay with T-47D breast is 102%; in the assay with BT-549 breast, 108%; in the assay on MDA-MB-435 melanoma, 106%; in the assay on SW-620 colon it was 112%; in the assay with MCF7 breast, 98.6%; in the assay on HCT-116 colon, 107%. In addition, in the assay with KM12 colon, the growth was 99.5%.

With `C/C=C/C1=CN2C(=O)c3cc(OC4OC(C)C(NC)C(C)(O)C4O)c(C)cc3N=C[C@@H]2C1` (stereo not given in full), the growth is -4.57% (active) with T-47D breast; -41.2% (active) in the assay on BT-549 breast; -63.1% (active) in the assay on MDA-MB-435 melanoma; -0.311% (active) with SW-620 colon; 3.78% (active) in the assay on MCF7 breast; 3.87% (active) with HCT-116 colon. For the same molecule, in the assay with KM12 colon, the growth is -41.4% (active).

For `O=C(Nc1ccncc1)C(=O)c1cn(S(=O)(=O)c2ccccc2F)c2ccccc12`, the growth is 41.8% in the assay on T-47D breast; 39.1% in the assay with BT-549 breast; 3.81% (active) in the assay with MDA-MB-435 melanoma; 15.6% in the assay on SW-620 colon; 21.5% in the assay with MCF7 breast; 20.4% in the assay with HCT-116 colon. Moreover, the growth is 57.2% with HCC-2998 colon and 19.2% in the assay with KM12 colon.

On to `Nc1cc2c(cc1C(=O)c1cccc(F)c1)OCCO2`, for which the growth with T-47D breast was 93.6%; in the assay on BT-549 breast, 84.5%; in the assay with MDA-MB-435 melanoma, 92.1%; with SW-620 colon, 105%; with MCF7 breast, 99.2%; in the assay with HCT-116 colon, 100%. The growth in the assay on HCC-2998 colon is 95.4%; in the assay with KM12 colon, 100%.

Regarding `O=S(=O)(NCCNc1nccc(-c2c(-c3ccc(F)cc3)nc3sccn23)n1)c1ccc(F)cc1`, the growth in the assay on T-47D breast is 60.1%; with BT-549 breast, 92.2%; in the assay with MDA-MB-435 melanoma, 55%; in the assay on SW-620 colon it was 90.8%; in the assay with MCF7 breast, 30.9%; in the assay with HCT-116 colon, 60.4%. Also, the growth in the assay with KM12 colon was 76.5%.

For the molecule `COc1cc(-c2nn(-c3cccc(NC(=O)c4ccc(Cl)c(C(F)(F)F)c4)c3)cc2-c2ccncc2)ccc1Cl`, the growth with T-47D breast was 26.2%; in the assay on BT-549 breast, 49.7%; with MDA-MB-435 melanoma it was -26.8% (active); in the assay with SW-620 colon, 36.1%; in the assay with MCF7 breast, 37.6%; with HCT-116 colon, 24%. The growth in the assay on KM12 colon is 28.8%.

`C=C1CCC2C3(C)COC(c4c(OC)cccc4OC)OC3CCC2(C)C1C/C=C1/C(=O)OCC1O` (stereo not given): the growth in the assay on T-47D breast was 54%; with BT-549 breast, 16.9%; in the assay with MDA-MB-435 melanoma, 19.4%; in the assay on SW-620 colon it was 16.2%; in the assay on MCF7 breast, 27.8%; with HCT-116 colon it was 1.8% (active). Also, the growth was 113% with HCC-2998 colon and 9.36% (active) with KM12 colon.
